Data on 59 compounds can be found in PubChem BioAssay AID2006 (Sanford-Burnham Center for Chemical Genomics, 2009).

The target in the assay is SUMO-conjugating enzyme UBC9 (Homo sapiens) (UniProt P63279). Description: blockers of SAE1/SAE2–UBC9 SUMO transfer – biochemical, HTRF, uHTS, primary screen (AID 2006). The following applies: HTRF SUMOylation assay, SAE1/SAE2 + UBC9, in vitro, at 35 µM, stronger effect = higher value. In general terms: Time-resolved FRET reads energy transfer from a long-lived donor to a nearby acceptor.

In all, about 290,000 compounds went through this assay and about 1,000 (0.34%) were called active. The sample holds actives, similar compounds and a random draw of the others, so the mix is not that of the screen. No stated cut-off is given here; in the data, active means inhibition above about 50% (passing the limit was not always enough); inconclusive means no clear call, values can overlap the other calls.

Sequence of SUMO-conjugating enzyme UBC9 (Homo sapiens) (P63279 whole entry, looked up): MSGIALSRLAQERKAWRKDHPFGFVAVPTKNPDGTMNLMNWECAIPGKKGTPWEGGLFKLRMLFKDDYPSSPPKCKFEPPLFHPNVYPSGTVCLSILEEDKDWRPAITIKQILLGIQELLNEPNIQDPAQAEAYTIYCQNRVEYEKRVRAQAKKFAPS

For `O=C(CN1CCN(c2ccc(O)cc2)CC1)Nc1cc(S(=O)(=O)N2CCOCC2)ccc1Cl`, the inhibition (commonly the relative decrease from the control value, in per cent) is 25.4% (inactive). On to `COc1cc2c(cc1OC)C(C(=O)Nc1cc(C)c(OC)c(C)c1)CC(=O)N2` (configuration not stated), for which the inhibition was 1.4% (inactive). The same measure, in the same setting: with `O=C(Nc1ccc(N2CCCC2=O)cc1)c1cncc(Br)c1` the figure was -7.3% (inactive). For `CSc1nnc(SCc2nc3sc(C(=O)O)c(C)c3c(=O)[nH]2)s1`, the inhibition was 50.2% (active). Also, the inhibition (average of repeat tests) is 70.2%. For `CC(=O)N1c2ccc(S(=O)(=O)N3CCCC(C(=O)Nc4cccc(F)c4)C3)cc2CC1C` (configuration not stated), the inhibition was 12.3% (inactive). Turning to `O=C(N/N=C/c1cccc(OCc2ccccc2)c1)c1ccc(Br)o1`, the inhibition is 4.8% (inactive).

With `Cc1ccc(/C=C/C(=O)Nc2cc(S(=O)(=O)N3CCCCCC3)ccc2OCC(F)(F)F)o1`, the inhibition was 25.6% (inactive). With `O=c1c(/C=N/O)coc2ccc(Cl)cc12`, the inhibition was 8.4% (inactive).

As to `COc1ccc(C(=O)CC(=O)c2ccc(C)cc2)c(O)c1`, the inhibition was -0.3% (inactive). On to `O=C(NCCN1CCCC(O)C1)c1cc(COc2c(F)cccc2F)on1` (configuration not stated), for which the inhibition was 1.7% (inactive). Take `COCCNC(=O)Nc1ccc2nc(-c3ccco3)c(-c3ccco3)nc2c1`: the inhibition was 95.3% (active). Further, the inhibition (average of repeat tests) is 62.6%.

`COc1cccc(-n2c(=S)sc3c(=O)n(-c4ccccc4C)c(SCC(=O)O)nc32)c1`: the inhibition was 6.2% (inactive). On the same count and under the same terms, as for `CCC(=O)Nc1c(S(=O)(=O)c2ccccc2)c2nc3ccccc3nc2n1Cc1ccccc1`, the figure is 98.2% (active); as for `COc1ccc(S(=O)(=O)Nc2ccc(O)c(Sc3nc4ccccc4s3)c2)cc1`, -0.5% (inactive); as for `CCOC(=O)/C(=N\Nc1ccccc1[N+](=O)[O-])c1csc(Nc2ccccc2)n1`, 10.4% (inactive). For `O=c1oc2ccccc2cc1-c1csc(Nc2ccc(O)cc2)n1`, the inhibition was 7.7% (inactive). Same read-out and setting: as for `COc1cccc(S(=O)(=O)NCc2ccc(C(=O)NCc3ccccn3)cc2)c1`, the figure is 0.6% (inactive); as for `O=[N+]([O-])C(=c1ccc2c(c1)N1C3=C(CCCC3)CC3CCCCC31N=2)[N+](=O)[O-]` (configuration not stated), 57.5% (active); as for `COc1c(O)ccc2c1CN1CCc3cc4c(cc3C1C2)OCO4` (configuration not stated), 12.8% (inactive).

Take `Cc1ccc(NS(=O)(=O)c2ccc3c(c2)n(C)c(=O)c(=O)n3C)c(C)c1`: the inhibition is 9% (inactive). In the case of `Nc1c(NCCc2ccccc2)c2ccccc2oc1=O`, the inhibition is 6.6% (inactive). Turning to `NS(=O)(=O)c1ccc(CNC(=O)c2cccc(Oc3ccccc3)c2)cc1`, the inhibition was -2.7% (inactive). Still for that read-out and setting: with `CN(C(=O)COC(=O)c1cc(-c2ccco2)nc2ccccc12)C1CCS(=O)(=O)C1` (configuration not stated) the figure was 51.3% (active); with `Cc1ccc(Nc2nc(Cl)c(C=O)s2)cc1`, 16.9% (inactive).

Turning to `Cc1nn(C)c(Cl)c1CN1CCC(n2nccc2NC(=O)C2CCCC2)CC1`, the inhibition is 3.6% (inactive). Turning to `O=c1onc(-c2c(F)cccc2F)n1-c1ccccc1Cl`, the inhibition is -6.5% (inactive). The same measure, in the same setting: as for `CCOC(=O)c1c(C)[nH]c(C(=O)NCc2ccccc2OC)c1C`, the figure is 21.6% (inactive); as for `CCN1CC=C2C(C#N)=C(N)C(C#N)(C#N)[C@H](c3ccoc3)[C@H]2C1`, 67.7% (active).

Regarding `Cc1ccc(-n2ncc(C(=O)NC3CC3)c2C2CCN(C(=O)OC(C)(C)C)CC2)c(C)c1`, the inhibition was -2.6% (inactive). Still for that read-out and setting: with `Cc1cc(C)c(S(=O)(=O)c2ccc(F)cc2C)c(=O)[nH]1` the figure was 14.5% (inactive).

In the case of `Cc1cccc(N=C2NC(=O)/C(=C/c3cn(C)c4ccccc34)S2)c1`, the inhibition is 12.3% (inactive). Same read-out and setting: as for `Cc1ccc(NC(=O)C2CCCN2S(=O)(=O)c2cccc3cccnc23)c(C)c1` (configuration not stated), the figure is 4.8% (inactive); as for `COC(=O)c1cc(OCC(=O)NC2CCCc3ccccc32)cc(C(=O)OC)c1` (configuration not stated), 11.7% (inactive).

In the case of `O=C(CCCN1C(=O)/C(=C/c2ccco2)SC1=S)Nc1ccccc1`, the inhibition is 23.1% (inactive). Regarding `Cc1c(Cc2ccccc2)c(=O)oc2cc(OCC(N)=O)ccc12`, the inhibition was 3.3% (inactive). Same read-out and setting: as for `Cn1c(-c2ccco2)nc2cc3ccccc3cc21`, the figure is 44.7% (inactive). Take `COCCN(CCOC)S(=O)(=O)c1ccc(C(=O)Nc2nc3c(s2)CCc2ccccc2-3)cc1`: the inhibition was 67% (active). Moreover, the inhibition (average of repeat tests) was 53%.

Consider `Cc1cc(/C=C2\SC(=O)N(C)C2=O)c(C)n1-c1cccc(C(=O)O)c1`, for which the inhibition was 0.8% (inactive). Same read-out and setting: as for `CCOc1ccc(NC(=O)CN2CCN(CC(=O)Nc3ccc(OC)cc3)CC2)cc1`, the figure is -4.3% (inactive); as for `COc1ccc(-c2nn(-c3ccccc3)cc2/C=C2/SC(=S)N(CCCC(=O)O)C2=O)c(C)c1`, 44.1% (inactive); as for `CCOCc1nnc(NC(=O)CCS(=O)(=O)Cc2ccccc2)s1`, 0.9% (inactive). On to `COc1ccc(N2CCN(C3CCCCC3NS(=O)(=O)c3ccccc3)CC2)cc1` (configuration not stated), for which the inhibition is -12.9% (inactive). Same read-out and setting: as for `COc1ccccc1NC(=O)CSc1nc2sc3c(c2c(=O)n1-c1ccccc1)CCN(C)C3`, the figure is -8.5% (inactive). On the same count and under the same terms, as for `COc1cc(/C(=C/c2ccccc2)c2ccccc2)c2c(c1)oc1ccccc12`, the figure is 12.7% (inactive). For `O=[N+]([O-])/C=C/c1ccc2c(ccn2Cc2ccccc2)c1`, the inhibition is 19.7% (inactive). Same read-out and setting: with `CC(CC(=O)N1CCN(S(=O)(=O)c2ccccc2)CC1)n1cncn1` (configuration not stated) the figure was 14.6% (inactive); with `CC(=O)Nc1ccc(S(=O)(=O)Nc2cc(C)cn(Cc3ccc(C)cc3)c2=O)cc1`, 14.3% (inactive); with `O=[N+]([O-])c1cc(S(=O)(=O)Nc2cccc(Cl)c2)ccc1N=Nc1c(O)[nH]c2ccccc12`, 67.7% (active). In the case of `COc1ccc(CN2CCNC(=O)C2CC(=O)NCc2cn[nH]c2-c2ccccc2)c(F)c1` (configuration not stated), the inhibition is -2.8% (inactive). Same read-out and setting: with `CCN(CC)CCCNC(=S)N(CCO)Cc1cc2cc3c(cc2[nH]c1=O)OCO3` the figure was 18.4% (inactive). Still for that read-out and setting: with `CCCN1CC=C2C(C#N)=C(N)C(C#N)(C#N)C(c3cc(OC)ccc3OC)C2C1` (configuration not stated) the figure was 34.3% (inactive); with `C/C(=C/c1ccccc1)C(=O)N1CCN(c2ccccc2)CC1`, 16.7% (inactive). The same measure, in the same setting: with `COc1ccc(NC(=O)CN(C)CC(=O)Nc2cccc(C(F)(F)F)c2)cc1` the figure was 0.2% (inactive); with `Cc1cccc(C(=O)Nc2ccc(Oc3cnccn3)cc2)c1`, 10.4% (inactive); with `Cc1ccc(/C=C/C(=O)Nc2ccc([N+](=O)[O-])c(NC(=O)/C=C/c3ccc(C)o3)c2)o1`, 74.6% (active). With `COc1ccc(N(C)C(=O)C2CCN(S(=O)(=O)c3cccc4nsnc34)CC2)cc1`, the inhibition was 11.4% (inactive). On the same count and under the same terms, as for `CC(C)=CCCC(C)CN1CCC(n2nccc2NC(=O)c2ccccc2)CC1` (configuration not stated), the figure is 7% (inactive); as for `CCc1ccc(-c2cc(C(=O)NCc3ccco3)c3ccccc3n2)s1`, 59.3% (active); as for `CCc1ccc(-c2nc(SCC(=O)NC3CCCC3)n[nH]2)cc1`, -14.4% (inactive).
